Outcome and AC50 data for ten compounds are collected here from PubChem BioAssay (EPA / NIEHS).

Assay [1] has as its target Myc proto-oncogene protein (Homo sapiens) (UniProt P01106). As to the kind of experiment: ATG_Myc_CIS: Attagene CIS-FACTORIAL HepG2 Assay for human Myelocytomatosis (Myc) Proto-Oncogene Transcription Factor (AID 2282990). The note with it: HepG2, Attagene cis-reporter transcription factor activity; actives raise or lower the signal. A digest of the protocol:
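DMSO-normalised, bidirectionally fitted reporter mRNA signal. HepG2 cells transfected with cis reporter constructs, treated 24 h; transcripts detected by RT-PCR, 6-FAM primer extension and CE.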

Assay [2] is described as follows: ATG_NF_kB_CIS: Attagene CIS-FACTORIAL HepG2 Assay for human Nuclear Factor Kappa B (NF-kB) (AID 2282991). The following applies: HepG2 Attagene cis-factorial NF-kB reporter mRNA; actives raise or lower the signal. A digest of the protocol: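 Endogenous transcription factor activity in HepG2 was captured via cis-regulated reporter constructs; after 24 h dosing, reporter mRNA was reverse-transcribed, amplified, fluorescently labelled and sized by capillary electrophoresis, with activity fitted bidirectionally relative to DMSO.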

Assay [3] is described as follows: ATG_NRF2_ARE_CIS: Attagene CIS-FACTORIAL HepG2 Assay for human Nuclear Factor Erythroid 2 Related Factor 2 (NFR2) response to Antioxidant Response Elements (ARE) (AID 2282992). The note with it: HepG2 Attagene ARE/NRF2 reporter, transcription factor activity; actives raise or lower the signal. A digest of the protocol: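 Endogenous transcription factor activity read out as reporter transcript levels (RT-PCR plus capillary electrophoresis, fluorescence) in transiently transfected HepG2 cells. Measured at 24 h after dosing; gain or loss of signal fitted versus DMSO.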

The nature of assay [4]: ATG_Oct_MLP_CIS: Attagene CIS-FACTORIAL HepG2 Assay for human Octamer-Binding Transcription Factor (Oct) (AID 2282993). The following applies: HepG2 Attagene cis-factorial Oct reporter, mRNA; actives raise or lower the signal. The essentials: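 HepG2 cells transiently transfected with cis-promoter-driven multiplexed reporter transcription units, dosed for 24 h. Reporter mRNA quantified by RT-PCR, fluorescent labelling, HpaI digestion and capillary electrophoresis; bidirectional fits versus DMSO baseline.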

In assay [5] the target is Cellular tumor antigen p53 (Homo sapiens) (UniProt P04637). As to the kind of experiment: ATG_p53_CIS: Attagene CIS-FACTORIAL HepG2 Assay for human p53 Transcription Factor (AID 2282994). The note with it: HepG2 p53 cis-element reporter, Attagene mRNA; actives raise or lower the signal. The essentials: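 Endogenous p53 activity read in transiently transfected HepG2 from a cis-element-driven reporter transcript after 24 h exposure. RNA reverse-transcribed, PCR-amplified, fluorescently labelled and sized by capillary electrophoresis; gain or loss fitted against DMSO baseline.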

Assay [6] addresses human Retinoic Acid Receptor beta (RARb), RARB (gene 5915) (UniProt P10826). As to the kind of experiment: ATG_RARb_TRANS: Attagene TRANS-FACTORIAL HepG2 Assay for human Retinoic Acid Receptor beta (AID 2283004; active = hit-call score of the fitted dose curve at least 0.9, where 1 is the maximum). The essentials: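 Transient transfection of HepG2 with multiple reporter units → chemical dosing, 24 h → total RNA isolation → RT with oligo(dT) → reporter-specific PCR, 6-FAM primer extension, HpaI digest → capillary electrophoresis. Positive direction vs DMSO control.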

Assay [7] deals with Retinoic acid receptor alpha (Homo sapiens) (UniProt P10276). As to the kind of experiment: ATG_RARa_TRANS: Attagene TRANS-FACTORIAL HepG2 Assay for human Retinoic Acid Receptor alpha (RARa) (AID 2283005; active = hit-call score of the fitted dose curve at least 0.9, where 1 is the maximum). A digest of the protocol:
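HepG2 cells transiently transfected with multiple reporter units expressing chimeric RARα-GAL4 fusion, with GAL4-UAS-driven reporters. After 24 h compound exposure, reporter mRNA induction quantified by RT-PCR and capillary electrophoresis with fluorescent labeling; gain-of-signal fitted relative to DMSO control.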

Assay [8] deals with Peroxisome proliferator-activated receptor gamma (Homo sapiens) (UniProt P37231). As to the kind of experiment: ATG_PPARg_TRANS: Attagene TRANS-FACTORIAL HepG2 Assay for human Peroxisome Proliferator-activated Receptor-gamma (PPARg) (AID 2283007; active = hit-call score of the fitted dose curve at least 0.9, where 1 is the maximum). The essentials: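 A TRANS-format multiplexed reporter assay measures activity of an exogenous chimeric NR-Gal4 protein in HepG2 cells. After 24 h of chemical exposure, reporter transcripts are amplified, fluorescently labelled and sized by capillary electrophoresis, with gain of signal scored against DMSO.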

Assay [9] concerns the target human RAR-related Orphan Receptor gamma (RORg), RORC (gene 6097) (UniProt P51449). As to the kind of experiment: ATG_RORg_TRANS: Attagene TRANS-FACTORIAL HepG2 Assay for human RAR-related Orphan Receptor gamma (RORg) (AID 2283011; active = hit-call score of the fitted dose curve at least 0.9, where 1 is the maximum). The essentials:
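First, HepG2 liver cells were transfected with GAL4-UAS-driven reporter constructs and the RORg-Gal4 fusion. Next, they were treated with chemical for 24 h. Finally, reporter mRNA was quantified by RT-PCR and capillary electrophoresis, with upward activity fitted against DMSO.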

Assay [10] deals with Nuclear receptor subfamily 1 group I member 2 (Homo sapiens) (UniProt O75469). As to the kind of experiment: ATG_PXR_TRANS: Attagene TRANS-FACTORIAL HepG2 Assay for human Pregnane X Receptor (PXR) (AID 2283008; active = hit-call score of the fitted dose curve at least 0.9, where 1 is the maximum). The essentials:
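Transactivation by exogenous PXR–GAL4 fusion measured as reporter transcript induction after 24 h compound treatment of transfected human HepG2 cells. Read-out via RT-PCR and capillary electrophoresis of labelled fragments, fitted upward relative to DMSO.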

Assay [11] deals with human Peroxisome Proliferator-activated Receptor delta (PPARd), PPARD (gene 5467) (UniProt Q03181). As to the kind of experiment: ATG_PPARd_TRANS: Attagene TRANS-FACTORIAL HepG2 Assay for human Peroxisome Proliferator-activated Receptor delta (PPARd) (AID 2283002; active = hit-call score of the fitted dose curve at least 0.9, where 1 is the maximum). The essentials:
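Measured quantity: GAL4-UAS reporter transcript induction in HepG2 after 24 h chemical dosing, with NR-Gal4 chimeras supplied by transient transfection. Detection by RT-PCR and capillary electrophoresis; upward fit against DMSO.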

In assay [12] the target is human Retinoic Acid Receptor gamma (RARg), RARG (gene 5916) (UniProt P13631). As to the kind of experiment: ATG_RARg_TRANS: Attagene TRANS-FACTORIAL HepG2 Assay for human Retinoic Acid Receptor gamma (RARg) (AID 2283009; active = hit-call score of the fitted dose curve at least 0.9, where 1 is the maximum). The essentials: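 Gain-of-signal relative to DMSO is reported from fluorescent capillary electrophoresis of RT-PCR reporter products. These came from HepG2 cells expressing transfected RARg-GAL4 chimeras with UAS reporters, harvested 24 h after dosing.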

Assay [13] can be described thus: BSK_3C_TissueFactor: BioMAP Diversity Plus: 3C Assay for Tissue Factor Biomarker Activity (AID 2282997). The following applies: BioMAP 3C HUVEC, tissue factor biomarker readout; actives raise or lower the signal. The essentials: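 After a 24 h chemical exposure of primary human umbilical vein endothelial cells, Tissue Factor levels were quantified by ELISA.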
Assay [14] in a line: BSK_3C_uPAR: BioMAP Diversity Plus: 3C Assay for Urokinase-type plasminogen activator receptor (uPAR) Biomarker Activity (AID 2282998). The note with it: BioMAP 3C HUVEC, uPAR biomarker ELISA; actives raise or lower the signal. A digest of the protocol: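 Human umbilical vein endothelial primary cells were exposed to test chemical for 24 h. Cell-surface uPAR was then quantified by ELISA, and responses were fitted bidirectionally against DMSO as negative control and baseline.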
In general terms: In an ELISA, binding on a coated surface is turned into a signal by an enzyme label.

The nature of assay [15]: BSK_3C_VCAM1: BioMAP Diversity Plus: 3C Assay for Vascular cell adhesion molecule 1 (VCAM1) Biomarker Activity (AID 2282999). The note with it: BioMAP 3C HUVEC, VCAM1 ELISA, cytokine-stimulated; actives raise or lower the signal. The essentials: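 Vascular primary endothelium (human umbilical vein) was exposed to chemicals and assayed 24 h later. VCAM-1 levels came from ELISA, with DMSO serving as baseline for bidirectional fitting.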

The nature of assay [16]: BSK_4H_Eotaxin3: BioMAP Diversity Plus: 4H Assay for Eotaxin 3 Biomarker Activity (AID 2283000).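 Note: CCL26 protein level quantified by ELISA in parallel with SRB cytotoxicity check.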 The note with it: primary human endothelial cells (HUVEC); actives raise or lower the signal. A digest of the protocol:
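Chemicals were added to human umbilical vein endothelium cultures, and Eotaxin-3 was quantified by ELISA at 24 h. Values were derived by bidirectional fitting with DMSO serving as negative control and activity baseline.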

Assay [17] deals with human Peroxisome Proliferator-activated Receptor alpha (PPARa), PPARA (gene 5465) (UniProt Q07869). As to the kind of experiment: ATG_PPARa_TRANS: Attagene TRANS-FACTORIAL HepG2 Assay for human Peroxisome Proliferator-activated Receptor alpha (PPARa) (AID 2283001; active = hit-call score of the fitted dose curve at least 0.9, where 1 is the maximum). The essentials:
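Exposure: 24 h, transiently transfected HepG2 cells. Endpoint: GAL4-UAS reporter mRNA, RT-PCR with capillary electrophoresis fluorescence. Baseline: DMSO; increases fitted.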

Read-out in assay [18]: Intercellular Adhesion Molecule 1 (ICAM1), ICAM1 (gene 3383)
As to the kind of experiment: BSK_3C_ICAM1: BioMAP Diversity Plus: 3C Assay for Intercellular Adhesion Molecule 1 (ICAM1) Biomarker Activity (AID 2283003). The note with it: primary human endothelial cells (HUVEC); actives raise or lower the signal. The essentials:
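Using DMSO as baseline, bidirectional curve fitting was applied to ICAM-1 ELISA signals from HUVEC in the 3C system, measured 24 h after compound addition.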

Assay [19] is described as follows: BSK_3C_Proliferation: Cell Proliferation Assessment in the BioMAP Diversity Plus: 3C Assay (AID 2283006).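 Note: potency may reflect either rise or fall in cell number versus DMSO.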 The following applies: primary human endothelial cells (HUVEC). A digest of the protocol: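 Measured here: sulforhodamine B (0.1%) staining of TCA-fixed sub-confluent umbilical vein endothelial cultures 48 h post-dosing, absorbance 560 nm. DMSO served as negative control and baseline; both signal gain and loss were modelled.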

Where “and” joins values, the source holds several entries; their conditions need not be identical. Equal values may be shown once. Inconclusive results are not listed. Calls of active or inactive are those of the source. Rule for the calls, unless noted: active = hit-call score of the fitted dose curve at least 0.9, where 1 is the maximum; inactive = score below 0.9.

Chain of Myc proto-oncogene protein (Homo sapiens) (P01106 whole entry, looked up): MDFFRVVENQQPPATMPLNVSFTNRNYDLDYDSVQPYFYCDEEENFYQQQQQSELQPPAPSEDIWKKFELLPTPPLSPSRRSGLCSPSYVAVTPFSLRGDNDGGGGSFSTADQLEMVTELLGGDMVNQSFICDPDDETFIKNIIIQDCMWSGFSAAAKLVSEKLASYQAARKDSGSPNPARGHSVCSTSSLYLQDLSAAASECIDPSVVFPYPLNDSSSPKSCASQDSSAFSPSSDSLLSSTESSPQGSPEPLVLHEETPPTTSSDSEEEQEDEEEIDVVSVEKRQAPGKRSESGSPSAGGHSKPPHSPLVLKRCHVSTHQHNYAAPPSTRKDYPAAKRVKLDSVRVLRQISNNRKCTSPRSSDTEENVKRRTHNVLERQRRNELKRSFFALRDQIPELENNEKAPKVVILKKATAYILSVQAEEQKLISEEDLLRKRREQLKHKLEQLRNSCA
Chain of Nuclear receptor subfamily 1 group I member 2 (Homo sapiens) (O75469 whole entry, looked up, the tested form may be a part): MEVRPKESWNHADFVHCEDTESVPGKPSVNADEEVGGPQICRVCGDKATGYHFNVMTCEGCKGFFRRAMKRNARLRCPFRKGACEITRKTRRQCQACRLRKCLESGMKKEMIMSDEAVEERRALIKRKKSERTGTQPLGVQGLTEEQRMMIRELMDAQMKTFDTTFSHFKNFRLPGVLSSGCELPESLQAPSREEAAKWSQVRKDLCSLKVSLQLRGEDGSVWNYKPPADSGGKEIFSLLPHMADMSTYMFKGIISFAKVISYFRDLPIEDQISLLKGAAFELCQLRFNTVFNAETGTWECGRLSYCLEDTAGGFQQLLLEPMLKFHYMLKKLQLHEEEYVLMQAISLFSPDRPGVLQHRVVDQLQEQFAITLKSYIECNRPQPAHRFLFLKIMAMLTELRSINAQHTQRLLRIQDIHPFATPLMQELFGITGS
Chain of Cellular tumor antigen p53 (Homo sapiens) (P04637 whole entry, looked up): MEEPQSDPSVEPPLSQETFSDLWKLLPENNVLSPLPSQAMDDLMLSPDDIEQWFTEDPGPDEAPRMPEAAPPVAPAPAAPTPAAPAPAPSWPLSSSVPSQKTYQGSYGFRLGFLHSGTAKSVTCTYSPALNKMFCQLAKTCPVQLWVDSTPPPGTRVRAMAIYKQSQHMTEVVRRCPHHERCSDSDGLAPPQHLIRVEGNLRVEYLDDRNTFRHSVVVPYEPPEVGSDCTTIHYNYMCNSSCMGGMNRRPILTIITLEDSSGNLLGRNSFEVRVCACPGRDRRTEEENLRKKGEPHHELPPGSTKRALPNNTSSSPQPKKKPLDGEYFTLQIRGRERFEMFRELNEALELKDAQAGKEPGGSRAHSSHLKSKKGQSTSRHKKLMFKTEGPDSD
Chain of Peroxisome proliferator-activated receptor gamma (Homo sapiens) (P37231 whole entry, looked up, the tested form may be a part): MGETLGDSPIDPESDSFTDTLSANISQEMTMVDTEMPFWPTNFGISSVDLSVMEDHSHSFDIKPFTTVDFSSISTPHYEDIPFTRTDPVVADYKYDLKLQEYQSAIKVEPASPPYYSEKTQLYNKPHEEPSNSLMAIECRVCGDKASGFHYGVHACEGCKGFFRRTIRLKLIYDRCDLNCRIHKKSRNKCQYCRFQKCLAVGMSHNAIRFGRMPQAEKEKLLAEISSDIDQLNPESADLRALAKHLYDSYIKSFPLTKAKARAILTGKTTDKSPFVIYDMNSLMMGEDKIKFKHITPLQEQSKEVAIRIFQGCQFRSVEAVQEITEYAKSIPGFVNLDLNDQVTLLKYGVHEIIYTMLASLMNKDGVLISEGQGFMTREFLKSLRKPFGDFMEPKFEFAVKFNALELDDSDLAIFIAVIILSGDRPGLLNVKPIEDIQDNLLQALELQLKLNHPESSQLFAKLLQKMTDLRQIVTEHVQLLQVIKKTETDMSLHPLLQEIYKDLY
Chain of human Retinoic Acid Receptor gamma (RARg), RARG (gene 5916) (P13631 whole entry, looked up, the tested form may be a part): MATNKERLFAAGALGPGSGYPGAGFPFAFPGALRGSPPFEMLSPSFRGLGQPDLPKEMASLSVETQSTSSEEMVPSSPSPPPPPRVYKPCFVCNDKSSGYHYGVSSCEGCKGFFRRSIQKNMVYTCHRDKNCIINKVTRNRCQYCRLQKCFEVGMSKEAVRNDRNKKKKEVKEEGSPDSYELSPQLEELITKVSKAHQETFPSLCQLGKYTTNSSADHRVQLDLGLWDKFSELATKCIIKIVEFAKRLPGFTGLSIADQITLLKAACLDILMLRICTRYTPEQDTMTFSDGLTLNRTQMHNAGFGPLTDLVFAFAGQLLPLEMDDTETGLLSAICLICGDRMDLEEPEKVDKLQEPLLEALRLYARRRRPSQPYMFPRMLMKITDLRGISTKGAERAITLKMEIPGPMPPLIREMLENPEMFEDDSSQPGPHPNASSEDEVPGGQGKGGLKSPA
Chain of human RAR-related Orphan Receptor gamma (RORg), RORC (gene 6097) (P51449 whole entry, looked up, the tested form may be a part): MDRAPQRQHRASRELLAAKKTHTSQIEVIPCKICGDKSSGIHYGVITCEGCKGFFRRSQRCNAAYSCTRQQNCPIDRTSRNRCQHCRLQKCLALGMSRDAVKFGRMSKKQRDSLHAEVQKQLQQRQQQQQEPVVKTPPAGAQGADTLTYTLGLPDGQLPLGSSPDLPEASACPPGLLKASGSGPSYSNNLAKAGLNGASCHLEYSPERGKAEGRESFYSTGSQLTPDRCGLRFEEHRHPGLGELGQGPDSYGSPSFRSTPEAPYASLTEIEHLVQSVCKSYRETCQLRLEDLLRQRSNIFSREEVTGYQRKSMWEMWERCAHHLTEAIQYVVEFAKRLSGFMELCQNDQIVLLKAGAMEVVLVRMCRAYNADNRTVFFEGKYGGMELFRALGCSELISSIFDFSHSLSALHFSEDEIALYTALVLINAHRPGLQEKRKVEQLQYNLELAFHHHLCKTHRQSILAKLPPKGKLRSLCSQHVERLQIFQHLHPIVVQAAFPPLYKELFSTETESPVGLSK
Chain of human Peroxisome Proliferator-activated Receptor delta (PPARd), PPARD (gene 5467) (Q03181 whole entry, looked up, the tested form may be a part): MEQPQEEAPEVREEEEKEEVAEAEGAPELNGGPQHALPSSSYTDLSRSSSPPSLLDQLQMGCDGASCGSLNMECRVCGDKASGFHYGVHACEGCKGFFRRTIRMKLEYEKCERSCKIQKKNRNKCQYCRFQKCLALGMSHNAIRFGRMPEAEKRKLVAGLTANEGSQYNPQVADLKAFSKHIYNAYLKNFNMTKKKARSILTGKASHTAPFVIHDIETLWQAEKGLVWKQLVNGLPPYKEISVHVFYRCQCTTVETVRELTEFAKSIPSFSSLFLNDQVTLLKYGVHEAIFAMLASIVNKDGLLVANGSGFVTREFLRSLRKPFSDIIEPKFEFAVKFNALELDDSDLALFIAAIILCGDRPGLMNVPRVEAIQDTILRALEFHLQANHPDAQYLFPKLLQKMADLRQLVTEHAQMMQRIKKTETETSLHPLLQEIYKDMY
Chain of Retinoic acid receptor alpha (Homo sapiens) (P10276 whole entry, looked up, the tested form may be a part): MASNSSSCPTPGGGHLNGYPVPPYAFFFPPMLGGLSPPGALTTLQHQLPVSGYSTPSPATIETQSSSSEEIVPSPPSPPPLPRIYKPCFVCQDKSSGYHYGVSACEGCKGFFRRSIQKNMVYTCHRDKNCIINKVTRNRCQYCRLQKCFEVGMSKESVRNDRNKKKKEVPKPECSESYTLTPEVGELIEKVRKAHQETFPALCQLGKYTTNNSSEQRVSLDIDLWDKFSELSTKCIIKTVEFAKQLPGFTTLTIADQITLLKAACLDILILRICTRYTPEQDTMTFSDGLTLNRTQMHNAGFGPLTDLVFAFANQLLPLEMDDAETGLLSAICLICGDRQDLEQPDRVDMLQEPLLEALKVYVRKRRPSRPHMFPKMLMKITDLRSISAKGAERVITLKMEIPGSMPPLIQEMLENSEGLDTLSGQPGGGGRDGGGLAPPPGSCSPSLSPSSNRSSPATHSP
Chain of human Retinoic Acid Receptor beta (RARb), RARB (gene 5915) (P10826 whole entry, looked up): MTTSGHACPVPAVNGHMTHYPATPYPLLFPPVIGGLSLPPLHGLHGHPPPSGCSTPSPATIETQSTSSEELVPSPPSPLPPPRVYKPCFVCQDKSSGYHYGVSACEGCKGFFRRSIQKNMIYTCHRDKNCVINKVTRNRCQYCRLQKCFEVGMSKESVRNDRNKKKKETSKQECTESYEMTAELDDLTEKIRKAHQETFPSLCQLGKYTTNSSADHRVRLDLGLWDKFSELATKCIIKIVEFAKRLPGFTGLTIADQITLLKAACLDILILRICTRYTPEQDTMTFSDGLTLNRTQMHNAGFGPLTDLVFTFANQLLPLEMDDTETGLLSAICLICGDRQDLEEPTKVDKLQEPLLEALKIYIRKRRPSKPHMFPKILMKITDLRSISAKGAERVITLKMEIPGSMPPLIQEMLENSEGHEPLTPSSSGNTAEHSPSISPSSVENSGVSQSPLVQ
Chain of human Peroxisome Proliferator-activated Receptor alpha (PPARa), PPARA (gene 5465) (Q07869 whole entry, looked up, the tested form may be a part): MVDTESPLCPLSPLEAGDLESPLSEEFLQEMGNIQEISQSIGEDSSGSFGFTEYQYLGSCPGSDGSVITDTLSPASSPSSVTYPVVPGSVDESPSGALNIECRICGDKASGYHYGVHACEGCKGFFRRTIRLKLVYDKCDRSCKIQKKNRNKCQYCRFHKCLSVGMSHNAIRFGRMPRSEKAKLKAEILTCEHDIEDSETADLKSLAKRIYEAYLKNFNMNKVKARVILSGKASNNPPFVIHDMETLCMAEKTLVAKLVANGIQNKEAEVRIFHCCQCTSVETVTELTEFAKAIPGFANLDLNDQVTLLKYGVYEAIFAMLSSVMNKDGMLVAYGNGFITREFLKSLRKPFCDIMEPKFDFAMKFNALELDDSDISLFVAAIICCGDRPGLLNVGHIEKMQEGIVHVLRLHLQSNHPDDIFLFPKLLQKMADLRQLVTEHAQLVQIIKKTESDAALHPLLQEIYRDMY

With `C[C@H](CCC(=O)NCC(=O)O)[C@H]1CC[C@H]2[C@@H]3[C@H](O)C[C@@H]4C[C@H](O)CC[C@]4(C)[C@H]3C[C@H](O)[C@]12C`, the compound was called inactive in [1], in assay [2], in assay [3], in assay [4], in assay [5] and in assay [6]. The compound was called inactive in [7] and in assay [8].
Turning to `C=C(C#N)C(=O)OCC`, the compound was called inactive in [1], in [3], in [4], in assay [8] and in [9]. Moreover, the AC50 is 100 µM (active) in [2] and 80 µM (active) in assay [5].
On to `C=Cc1ccc(C)cc1`, for which the call in assay [1], in assay [2], in assay [3], in assay [4], in assay [5] and in assay [10] was inactive.
In the case of `CC(C)(CO)[C@@H](O)C(=O)NCCC(=O)O`, the compound was classed as inactive in assay [1], in assay [2], in assay [3], in [4], in [5] and in assay [11]. The compound was classed as inactive in [10] and in [12].
In the case of `CCC(Cl)C(Cl)C(Cl)CC(Cl)C(Cl)C(C)Cl` (stereo not drawn), the call in assay [1], in assay [2], in [4], in [5] and in assay [11] was inactive. The AC50 in assay [3] was 43.4 µM (active); in assay [10] it was 1.74 µM (active).
Turning to `CCCC(=O)OC(C)(C)Cc1ccccc1`, the result in [1], in [2], in assay [4], in [5], in [11] and in [8] was inactive. Further, the result in assay [10] and in [9] was inactive. The AC50 in [3] is 145 µM (active).
As to `Nc1c(Cl)cc(Cl)cc1[N+](=O)[O-]`, the compound was classed as inactive in assay [1], in assay [2], in [4], in [5], in [11] and in assay [12]. In addition, the concentration at half-maximal activity (AC50) in assay [3] was 41.5 µM (active); in assay [10], 16.5 µM (active).
Turning to `CN(C)CCOc1ccc(/C(=C(/CCCl)c2ccccc2)c2ccccc2)cc1`, the compound was called inactive in [1], in assay [2], in assay [4], in [5], in assay [10] and in assay [12]. The AC50 in assay [3] is 2.47 µM (active).
For `CCCCCCC(CO)CCCC` (stereo not drawn), the call in assay [1], in assay [2], in assay [3], in assay [4], in assay [13] and in assay [14] was inactive. In addition, the outcome in assay [15], in assay [16], in assay [17], in assay [11], in assay [18] and in assay [7] was inactive. Also, the compound was called inactive in assay [8], in [12] and in assay [9]. For the same compound, in assay [19], the AC50 was 37.6 µM (active) and 31.2 µM (active).
Turning to `C#CC(C)(O)CC(C)C` (stereo not drawn), the compound was called inactive in assay [1], in assay [2], in assay [3], in assay [4], in [5] and in assay [8]. The call in assay [12] was inactive.

By AC50 is commonly meant the concentration at which the activity in the assay is half-maximal.
